# Laboratory results from publication PMC4552634, “A New Set of Chemical Starting Points with Plasmodium falciparum Transmission-Blocking Potential for Antimalarial Drug Discovery” (PLoS ONE, 2015).
# Out of some 13,000 compounds screened, about 3,200 (25%) showed an effect of 50% or more. Some of the results follow.
# Tested on: P. falciparum stage V gametocytes
# Design: BacTiter-Glo ATP luminescence viability of purified stage V gametocytes in 384-well plates, per cent inhibition versus DMSO
# Settings: 48 h, 5 µM; inhibitor
row,SMILES,% Inhibition
1,O=C(Nc1ccsc1)Nc1cccc(-c2ccc(-c3nc4ccc(C(F)(F)F)cc4[nH]3)cc2)c1 [TCMDC-133210],-6.282%
2,CN1CCCC(CN2CCN(Cc3ccc(-c4ccc(-c5nc6ccc(F)cc6[nH]5)s4)cc3)CC2)C1 (centres unmarked) [TCMDC-133892],66.7%
3,CN(CCCN(C)c1cc(NC(=O)c2ccc(F)cc2)ccn1)Cc1cccc(O)c1 [TCMDC-134954],-6.57%
4,CCN(CC)CCCC(C)Nc1ccnc2[nH]c3ccccc3c12 (centres unmarked) [TCMDC-131826],12.54%
5,CCN(CC)CCN(CCN(CC)CC)c1ccc2c(c1)Sc1c(Cl)ccc(Cl)c1S2 [TCMDC-137934],63.92%
6,FC(F)(F)c1cccc(Nc2nc(-c3ccccc3)nc3ncccc23)c1 [TCMDC-125597],73.35%
7,O=C(/C=C/c1cc(F)cc(C(F)(F)F)c1)N1CCC(CN2CCC(c3c[nH]c4ccccc34)CC2)CC1 [TCMDC-140385],-12.95%
8,Clc1cc(Cl)c2cc(CNCCCNc3ccc4ccccc4n3)[nH]c2c1 [TCMDC-140495],95.02%
9,CCCCNc1cc(C)nc(NCc2ccccc2)n1 [TCMDC-123663],33.56%
10,O=C(Nc1ccc(OC2CCN(Cc3ccco3)CC2)c(Cl)c1)c1ccc2ncccc2c1 [TCMDC-133984],86.08%
11,COc1ccc2ncc(F)c([C@H](O)CN3CCC(NCc4ccc5c(c4)NC(=O)CS5)CC3)c2c1 [TCMDC-135827],14.82%
12,CCCCCN1CCN(Cc2cccc(NC(=O)c3ccc(Cl)c(Cl)c3)c2)CC1 [TCMDC-134616],-65.82%
13,CC1CCC(C[C@@H](C(=O)N[C@H](C(=O)Nc2nccs2)[C@@H](C)O)[C@H](CCC(F)(F)F)N(O)C=O)CC1 (stereo partly drawn) [TCMDC-138352],2.054%
14,O=C(Nc1ccc(C(=O)OCC2CCCCC2)cc1)N[C@@H](Cc1ccc(O)cc1)C(=O)NC1CCN(Cc2ccc(O)cc2)C1 (some centres unmarked) [TCMDC-135357],-23.12%
15,COc1ccc(Cl)cc1N1CCN(CCCNC(=O)c2ccc(-c3nc4ccc(C(F)(F)F)cc4[nH]3)c(C)c2)CC1 [TCMDC-140121],-20.72%
16,CS(=O)(=O)Nc1cccc(-c2cnc3[nH]cc(-c4cccc(CN)c4)c3c2)c1 [TCMDC-136219],26.05%
17,CCNc1cc(C(=O)N[C@@H](Cc2ccccc2)[C@H](O)CNC(C)(C)Cc2cccc(OC)c2)cc(N2CCCC2=O)c1 [TCMDC-134574],1.402%
18,Oc1ccc(CCNc2nc(NCCOc3cccc4ccccc34)nc(N3CCNCC3)n2)cc1 [TCMDC-134132],-65.6%
19,CN(c1ccc(NC(=O)Nc2cc(C(C)(C)C)on2)cc1)c1ccnc(NCCOC(=O)Nc2cc(C(C)(C)C)on2)n1 [TCMDC-141707],55.26%
20,CCn1c(-c2nonc2N)nc2c(-c3ccccc3)ncc(OCCCNCCCN3CCOCC3)c21 [TCMDC-135858],109%
21,Cc1cccc2nc(-c3ccc(-c4cccc(CN5CCC(CO)CC5)c4)s3)[nH]c12.O=C(O)C(F)(F)F [TCMDC-133122],24.91%
22,CCC(CC)NCc1c(O)ccc2c(CNC(CC)CC)c(O)ccc12 [TCMDC-137581],-56.22%
23,Fc1ccc2nc(-c3ccc(-c4cccc(CN5CCCCC5)c4)cc3)[nH]c2c1 [TCMDC-133896],-18.48%

row,SMILES,% Inhibition
1,COc1ccc2ncc(Cl)c([C@@H](O)CN3CCC(NCc4cc5c(cn4)OCCO5)CC3)c2c1 [TCMDC-135470],13.81%
2,Cc1cc(C(=O)Nc2ccc3c(c2)CCN3C2CCN(Cc3cccc4cc[nH]c34)C2)no1 (centres unmarked) [TCMDC-135085],42.96%
3,CC(CNC(=O)c1cc2c(Cl)cc(Cl)cc2[nH]1)CNc1cc(=O)c2ccccc2[nH]1 (centres unmarked) [TCMDC-140624],-21.72%
4,Nc1ncc(-c2cccc(OCc3ccccc3)c2)cc1-c1nnc2ccc(Cl)nn12 [TCMDC-134853],-7.115%
5,CCNC(=O)c1ccc2c(c1)c(C)c(C)n2Cc1ccc(F)cc1 [TCMDC-124754],32.09%
6,Cc1ccc(NC(=O)Nc2ccc(S(=O)(=O)c3ccc(NC(=O)Nc4ccc(C)c(Cl)c4)cc3)cc2)cc1Cl [TCMDC-124273],85.03%
7,O=C(CSc1nccn1C1CCCC1)Nc1cc(C(F)(F)F)ccc1Cl [TCMDC-125066],0.3827%
8,S=C(NN=Cc1ccccn1)Nc1ccc(Cl)c(Cl)c1 [TCMDC-125522],102.5%
9,Cc1cccc2nc(-c3cccc(-c4cccc(CNCCCN5CCCC5=O)c4)c3)[nH]c12.O=C(O)C(F)(F)F [TCMDC-132751],3.721%
10,CC[C@H]1CN2CC[C@H]1C[C@H]2[C@H](O)c1cc(-c2ccccc2C)nc2ccc(OC)cc12 [TCMDC-141190],15.24%
11,CC(C)(C)c1ccc(CNC(=O)c2cc(CNC3CCNCC3)ccc2O)cc1 [TCMDC-140775],70.98%
12,Cc1cccc2[nH]c(-c3cccc(-c4ccc(NC(=O)Nc5ccc(Cl)cc5)cc4)c3)nc12 [TCMDC-133177],12.12%
13,CCOC(=O)c1ccc(OCCCCCCOc2ccc(Br)cc2)cc1 [TCMDC-131409],4.056%
14,Cc1cccc2nc(-c3cccc(-c4cccc(CNCc5cccc(N)c5)c4)c3)[nH]c12.O=C(O)C(F)(F)F [TCMDC-132928],56.62%
15,COc1ccc(C2NCCc3c2[nH]c2ccccc32)cc1CN1CCN(c2ccc(F)cc2)CC1 (stereo not drawn) [TCMDC-124340],-3.324%
16,Fc1cccc(C=NNc2ccnc3ccccc23)c1 [TCMDC-142058],-35.92%
17,O=C(Nc1ccc(-c2cccc(-c3nc4ccc(C(F)(F)F)cc4[nH]3)c2)cc1)c1ccc(=O)[nH]n1 [TCMDC-137032],18.19%
18,COc1cc2cc(C(=O)Nc3ccccc3)c(N)nc2cc1OC [TCMDC-123992],12.69%
19,CC(C)C(C(=O)Nc1ccc2c(c1)OCO2)c1ccc(Cl)cc1 (stereo not drawn) [TCMDC-125398],78.19%
20,O=C(Nc1ccc(-c2nc3ccccc3[nH]2)cc1)c1ccc(Cl)c([N+](=O)[O-])c1 [TCMDC-125730],2.294%
21,O=C(/C=C/c1ccc(Cl)c(Cl)c1)NCCCCCN1CCC(NC(=O)NCCc2ccccc2)CC1 [TCMDC-135707],-32.39%
22,COc1c(F)ccc2ncc(Cl)c(CCN3CCC(NCc4ccc5c(n4)NC(=O)CS5)CC3)c12 [TCMDC-141955],54.36%
23,COc1cccc(CN2CCC3(CC2)CN(C(=O)Nc2ccc(Cl)c(Cl)c2)C3)c1 [TCMDC-136484],-4.115%

row,SMILES,% Inhibition
1,CCOc1ccc(/C=C/C(=O)Nc2cccc3c2CCN(C)C3)cc1 [TCMDC-139243],3.869%
2,O=C(C=Cc1ccc(Cl)c(Cl)c1)NCCCCCN1CCC(c2[nH]nc3ccccc23)CC1 [TCMDC-139402],-6.391%
3,CCc1cn2c3c(cc(C(=O)N[C@@H](Cc4ccccc4)[C@H](O)CNC4CC4)cc13)N(CC)S(=O)(=O)CC2 [TCMDC-135553],73.35%
4,c1ccc2[nH]c(-c3ccc(-c4ccc(CNCCc5ccncc5)cc4)s3)nc2c1 [TCMDC-132843],-16.65%
5,Nc1nc(N)c2c(Oc3cccc4ccccc34)cccc2n1 [TCMDC-137739],-7.537%
6,CCN(CC)CCCN(C(=O)c1cc2c(C)nn(-c3ccccc3)c2s1)c1nc(-c2ccc(OC)cc2)cs1 [TCMDC-125429],17.92%
7,Cc1cc(O)c(CN2CCN(Cc3cccs3)CC2)cc1C(C)C [TCMDC-124883],-57.78%
8,O=C(CCc1ccccc1)NC(c1ccc(Cl)cc1)c1ccc2cccnc2c1O (stereo not drawn) [TCMDC-123537],82.06%
9,NC(=O)c1cc2nc(Nc3ccc(F)cc3)nc(Nc3ccc(S(N)(=O)=O)cc3)c2[nH]1 [TCMDC-137043],-45.2%
10,CCNc1cc(C(=O)N[C@@H](Cc2ccccc2)[C@H](O)CNCCc2ccccc2)cc(N2CCCC2=O)c1 [TCMDC-141682],21.5%
11,NC(N)=NN=Cc1c2ccc(Cl)cc2c(Cl)c2ccc(Cl)cc12 [TCMDC-137884],111.2%
12,O=C(Nc1cccc(-c2nn3ncccc3c2-c2ccnc(Nc3cccnc3)n2)c1)c1c(F)cccc1F [TCMDC-135635],0.1379%
13,NS(=O)(=O)c1cccc(Br)c1 [TCMDC-123819],-1.825%
14,COc1ccc(Cl)c(CC2c3cc(O)c(Cl)cc3CCN2C)c1 (centres unmarked) [TCMDC-137168],-67.78%
15,COc1ccccc1C(=O)C1CCCN(C(=O)c2ccccc2C(F)(F)F)C1 (centres unmarked) [TCMDC-124693],-57%
16,COc1ccccc1CN1CCC(CNC(=O)c2cc(-c3ccc(N(C)C)cc3)cs2)C1.O=C(O)C(F)(F)F (centres unmarked) [TCMDC-134451],95.05%
17,CC(=O)N(C)C1CCN(Cc2ccc(-c3cccc(-c4nc5ccc(F)cc5[nH]4)c3)cc2)C1 (centres unmarked) [TCMDC-133885],25.2%
18,CC(C)CNCc1cccc(-c2ccc(CN(C(=O)NC3CCCCC3)C3CCN(Cc4ccccc4)CC3)cc2)c1 [TCMDC-140634],102.1%
19,COc1cc(F)c2ncc(Cl)c(CCN3CCC(NCc4ccc5c(c4)OCCO5)CC3)c2c1 [TCMDC-135624],2.949%
20,CS(=O)(=O)c1cccc(-c2ccc3oc(C(N)=O)c(NC(=O)c4cccs4)c3c2)c1 [TCMDC-138862],19.31%
21,CCc1cn2c3c(cc(C(=O)N[C@@H](Cc4cccc(Cl)c4)[C@H](O)CNC4CCCCC4)cc13)N(C)S(=O)(=O)CC2 [TCMDC-135649],39.17%
22,N#Cc1cncc(-c2nc3c(N4CCCC(N)C4)cccc3n2CCNCc2ccccc2)c1 (centres unmarked) [TCMDC-135364],-9.75%
